The values below come from PubChem BioAssay (Tox21).

Records with an inconclusive call do not appear. The source made the active and inactive calls. Unless noted, the call rests on the fitted dose curve; in most records, active means well fitted curve in the direction sought with a large enough effect in the repeat runs; inconclusive means weak or mixed curves; inactive means no such curve, though single readings can be large; an effect the other way counts as inactive or inconclusive.

Experiment [1] in a line: qHTS assay to identify small molecule agonists of the vitamin D receptor (VDR) signaling pathway - cell viability counter screen (AID 743224). Further: nearly all actives have a fitted effect of over 50% in size. Further: potency means the concentration at half of the fitted maximal effect. The essentials: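 Counter screen run in the same wells as the VDR-bla reporter assay: CellTiter-Glo luminescence, 30 min at room temperature, after 16 h compound treatment at 37C of cells pre-plated for 4 h.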
On the technique in general: qHTS replaces the single test concentration by a dilution series.

Experiment [2] in a line: qHTS assay to identify small molecule antagonists of the vitamin D receptor (VDR) signaling pathway - cell viability counter screen (AID 743225). Further: nearly all actives have a fitted effect of over 50% in size. Further: potency means the concentration at half of the fitted maximal effect. In a few lines: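 Cytotoxicity toward the VDR-bla HEK 293T line was scored by ATP-based CellTiter-Glo luminescence, read in the wells already used for the beta-lactamase readout after 16 h compound treatment under 3 nM 1-alpha,25-dihydroxyvitamin D3 stimulation.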

A short description of experiment [3]: qHTS assay to identify small molecule agonists of the NFkB signaling pathway (AID 1159509; active means well fitted curve in the direction sought with a large enough effect in the signal ratio in the repeat runs, not every such curve was filed as active; the % refers to the signal ratio; further: series mostly up to about 61 µM). The essentials:
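Pathway activation was measured in ME-180 cells stably expressing beta-lactamase under NF-kB response element control. Substrate cleavage was read as the 460/530 nm emission shift after 5 hr compound incubation.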

The nature of experiment [4]: qHTS assay to identify small molecule agonists of the endoplasmic reticulum stress response signaling pathway (AID 1159516; active means well fitted activation curve with a large enough effect in the signal ratio in the repeat runs, not every such curve was filed as active; the % refers to the signal ratio). In a few lines:
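Ratiometric FRET readout (405 nm excitation; 460 and 530 nm emission) of a beta-lactamase gene driven by the ER stress response element, after 2 hr substrate loading. HeLa ESRE-bla cells were seeded overnight and treated with compounds for only 5 hr at 37 C.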

Experiment [5] is described as follows: qHTS assay to identify small molecule agonists of the endoplasmic reticulum stress response signaling pathway - cell viability counter screen (AID 1159517; calls by dose curve; further: series mostly up to about 61 µM; nearly all actives have a fitted effect of over 50% in size). In a few lines:
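Cpd-treated ESRE-bla HeLa (5 hr, 37 C) → LiveBLAzer 2 hr RT → CellTiter-Glo 30 min RT → luminescence.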

Experiment [6] is described as follows: qHTS assay to identify small molecule antagonists of the retinoid-related orphan receptor gamma (ROR-gamma) signaling pathway - cell viability counter screen (AID 1159520). Further: nearly all actives have a fitted effect of over 50% in size. Further: potency means the concentration at half of the fitted maximal effect. In a few lines:
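Tet-on ROR gamma CHO cells (1,000/well) were plated 4 hr, given compounds in DMSO for 2 hr at 37 C, then induced with 1 uM final doxycycline for 16 hr. Viability was read as ATP by CellTiter-Glo luminescence after 30 min.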

Experiment [7] can be described thus: qHTS assay to identify small molecule agonists of the AP-1 signaling pathway - cell viability counter screen (AID 1159525; calls by dose curve; further: nearly all actives have a fitted effect of over 55% in size). In a few lines:
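Each titration point was normalised to DMSO and tetra n-octyl ammonium bromide controls. The read was Cell Titer Glo luminescence after 30 min at RT, following 5 h compound exposure of ME-180 AP-1-bla cells at 37 °C.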

Experiment [8] can be described thus: qHTS assay to identify small molecule agonists of the AP-1 signaling pathway (AID 1159526; calls by dose curve).
Experiment [9] is described as follows: qHTS assay to identify small molecule agonists of the RXR signaling pathway - cell viability counter screen (AID 1159529). The essentials:
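Tox21 10K compounds were tested for cytotoxicity against GeneBLAzer RXR-alpha HEK 293T cells grown in 2% charcoal-stripped FBS. Exposure lasted 16 hr at 37 C, 5% CO2; viability read by CellTiter-Glo luminescence.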

Experiment [10] can be described thus: qHTS assay to identify small molecule antagonists of the retinoid acid receptor (RAR) signaling pathway - cell viability counter screen (AID 1159551). Further: nearly all actives have a fitted effect of over 35% in size. Further: potency means the concentration at half of the fitted maximal effect. In a few lines:
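Cytotoxicity counter screen: ATP content quantified by CellTiter-Glo luminescence in C3RL4 cells treated 6 hr at 37 C with compound and retinol (1 uM final). Cells plated at 1,000/well and cultured overnight before dosing.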

Experiment [11] in a line: qHTS assay to identify small molecule antagonists of the retinoic acid receptor (RAR) signaling pathway (AID 1159552; further: nearly all actives have a fitted effect of over 50% in size; further: potency means the concentration at half of the fitted maximal effect). The essentials:
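Overnight-plated C3RL4 reporter cells get compound, then retinol to 1 uM final; plates sit 6 hr at 37 C, 5% CO2. A luciferase reagent is added and light output recorded after 30 min at room temperature.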

Experiment [12] can be described thus: qHTS assay to identify small molecule agonists of the retinoic acid receptor (RAR) signaling pathway (AID 1159553). Further: potency means the concentration at half of the fitted maximal effect. The essentials: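 Luminescence was measured 30 min after luciferase reagent addition at room temperature. Before that, C3RL4 reporter cells (1,000 per well, plated overnight) were treated with compound for 6 hr at 37 C and 5% CO2.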
A short description of experiment [13]: qHTS assay to identify small molecule agonists of the NFkB signaling pathway - cell viability counter screen (AID 1159515; calls by dose curve; further: series mostly up to about 61 µM; nearly all actives have a fitted effect of over 55% in size). The essentials: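 Read by CellTiter-Glo luminescence (30 min, room temperature) in the wells also used for the beta-lactamase FRET read. ME-180 NFkB-bla cells at 2,000 per well were plated overnight, then exposed to compound for 5 hr at 37 C.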

The target in experiment [14] is Nuclear receptor ROR-gamma (Homo sapiens) (UniProt P51449). Briefly: qHTS assay to identify small molecule antagonists of the retinoid-related orphan receptor gamma (ROR-gamma) signaling pathway (AID 1159521; further: nearly all actives have a fitted effect of over 50% in size; further: potency means the concentration at half of the fitted maximal effect). In a few lines: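 Readout: ONE-Glo luciferase luminescence, 30 min at room temperature. System: Tet-on RORγ CHO, RORE-LUC. Sequence: compound 2 h, doxycycline 1 uM final, 16 h at 37 C.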

Experiment [15] deals with Retinoic acid receptor RXR-alpha (Homo sapiens) (UniProt P19793). The experiment can be described thus: qHTS assay to identify small molecule agonists of the RXR signaling pathway (AID 1159527; calls by dose curve; further: nearly all actives have a fitted effect of over 35% in size). In a few lines:
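Reporter activation is measured as beta-lactamase activity via FRET substrate cleavage (emission 460/530 nm) in HEK 293T cells expressing an RXR-alpha-driven bla construct, following 16 hr compound exposure at 37 C.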

Chain of Retinoic acid receptor RXR-alpha (Homo sapiens) (P19793 whole entry, looked up): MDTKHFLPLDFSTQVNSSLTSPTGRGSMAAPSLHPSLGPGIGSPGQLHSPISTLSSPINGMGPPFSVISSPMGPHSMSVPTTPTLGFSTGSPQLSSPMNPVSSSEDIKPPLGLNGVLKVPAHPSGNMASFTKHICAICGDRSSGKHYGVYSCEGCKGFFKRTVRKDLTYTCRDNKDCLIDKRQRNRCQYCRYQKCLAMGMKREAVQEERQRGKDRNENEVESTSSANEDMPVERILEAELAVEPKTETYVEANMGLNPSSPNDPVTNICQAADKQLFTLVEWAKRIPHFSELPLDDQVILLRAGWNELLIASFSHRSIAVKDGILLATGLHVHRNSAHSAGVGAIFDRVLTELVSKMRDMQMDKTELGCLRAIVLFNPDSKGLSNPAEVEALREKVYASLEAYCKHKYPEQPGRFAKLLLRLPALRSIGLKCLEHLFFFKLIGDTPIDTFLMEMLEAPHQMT

Regarding `CCOP(=S)(OCC)SCn1nnc2ccccc2c1=O`, the Potency in experiment [1] is 54.9 µM (active); in [2], 49 µM (active). Besides, the outcome in experiment [3], in experiment [4] and in experiment [8] was inactive. In addition, the Potency entry in experiment [5], in experiment [6], in experiment [7], in experiment [9], in experiment [10] and in experiment [11] was “inactive” each time. Besides, in [12], the Potency result was “inactive”.

With `CC(=O)C(C)(C)C`, the Potency entry in experiment [1], in experiment [2], in [13], in experiment [6], in experiment [7] and in experiment [9] was “inactive” throughout. Also, the Potency result in experiment [10], in experiment [11] and in [12] was “inactive” throughout. The result in experiment [3] and in experiment [8] was inactive.

As for `Clc1cccc(SC2CCNCC2)n1`, the Potency result in experiment [1], in experiment [2], in [5], in experiment [6], in experiment [14] and in experiment [7] was “inactive” each time. Also, the Potency entry in [15], in experiment [9], in experiment [10], in [11] and in [12] was “inactive” each time. Also, the result in [3], in [4] and in [8] was inactive.

For the compound `NS(=O)(=O)C(F)(F)C(F)(F)C(F)(F)C(F)(F)C(F)(F)C(F)(F)C(F)(F)C(F)(F)F`, the figures for the Potency in experiment [1] and in experiment [14] were 49 µM (active) and 54.5 µM (active), respectively. For the same compound, the call in experiment [3] and in experiment [8] was inactive. Also, the Potency entry in experiment [13], in experiment [7], in experiment [9], in [10], in [11] and in experiment [12] was “inactive” each time.

As for `NC(=O)C(Cl)(Cl)Cl`, the Potency entry in experiment [1], in experiment [2], in experiment [5], in experiment [6], in experiment [14] and in [7] was “inactive” throughout. For the same compound, the Potency entry in experiment [15], in experiment [9], in experiment [10], in experiment [11] and in experiment [12] was “inactive” each time. For the same compound, the call in experiment [3], in experiment [4] and in experiment [8] was inactive.

`Cn1cc[n+](C)c1` (tested in a mixture with another compound): the Potency result in experiment [1], in experiment [2], in experiment [5], in experiment [6], in experiment [14] and in [7] was “inactive” each time. The Potency result in experiment [15], in experiment [9], in experiment [10], in experiment [11] and in [12] was “inactive” each time. In addition, the outcome in experiment [3], in experiment [4] and in experiment [8] was inactive.

As for `CN1C(=O)C(O)N=C(c2ccccc2)c2cc(Cl)ccc21` (centres undefined), the Potency entry in [1], in experiment [2], in experiment [13], in experiment [14], in [7] and in experiment [15] was “inactive” throughout. The Potency entry in experiment [9], in experiment [10] and in experiment [12] was “inactive” throughout. The compound was called inactive in experiment [3] and in [8]. Also, in experiment [11], the Potency was 63.3 µM (active).

`COc1nn(C(=O)NS(=O)(=O)c2ccccc2OC(F)(F)F)c(=O)n1C`: the Potency entry in experiment [1], in experiment [2], in experiment [13], in experiment [6], in [7] and in [9] was “inactive” in each case. Also, the Potency result in experiment [10], in experiment [11] and in experiment [12] was “inactive” each time. In addition, the outcome in [3] and in experiment [8] was inactive.

For the compound `Nc1ccc(N=Nc2ccc(-c3ccc(N=Nc4c(S(=O)(=O)O)cc5cc(S(=O)(=O)O)c(N=Nc6ccccc6)c(O)c5c4N)cc3)cc2)c(N)c1`, the compound was classed as inactive in [3]. Moreover, the Potency result in experiment [13], in [7], in [9] and in experiment [11] was “inactive” each time. In addition, the Potency in experiment [6] and in experiment [10] was 15.7 µM (active) throughout.

As to `C=CC(=O)OC`, the Potency entry in [1], in experiment [2], in experiment [13], in [7], in experiment [15] and in [9] was “inactive” throughout. Besides, the Potency result in experiment [10] and in [12] was “inactive” in each case. The compound was called inactive in experiment [3] and in experiment [8].

For `O=C=Nc1ccc(Cl)cc1`, the compound was classed as inactive in [3], in experiment [4] and in experiment [8]. Further, the Potency result in [5], in [6], in experiment [14], in experiment [7], in experiment [10] and in [11] was “inactive” throughout. The Potency in [12] was 24.3 µM (active).

Take `CC(Cl)Cl`: the Potency result in experiment [1], in [2], in [5], in experiment [14], in experiment [7] and in experiment [15] was “inactive” each time. Besides, the Potency entry in experiment [9], in experiment [10] and in experiment [12] was “inactive” in each case. In addition, the call in experiment [3], in [4] and in experiment [8] was inactive.

For `O=C1c2ccccc2C(=O)C1C(=O)C(c1ccccc1)c1ccccc1`, the Potency entry in experiment [2], in experiment [13], in experiment [6], in experiment [7], in experiment [9] and in [10] was “inactive” throughout. Moreover, the Potency entry in experiment [11] and in [12] was “inactive” each time. In addition, the result in experiment [3] and in experiment [8] was inactive.

With `Cc1ccc2ccccc2c1`, the Potency result in experiment [1], in experiment [2], in experiment [5], in [6], in [14] and in experiment [7] was “inactive” throughout. The Potency entry in experiment [15], in [9] and in [10] was “inactive” in each case. Moreover, the compound was called inactive in experiment [3], in [4] and in [8].

As for `O=[N+]([O-])c1ccccc1CCl`, the Potency entry in experiment [1], in experiment [2], in [13], in [14], in [7] and in experiment [15] was “inactive” in each case. In addition, the Potency entry in experiment [9] and in experiment [10] was “inactive” in each case. Also, the call in experiment [3] was inactive.

Turning to `BrCC(Br)C1CCC(Br)C(Br)C1` (centres undefined), the Potency result in [2], in experiment [13], in experiment [6], in experiment [7], in experiment [9] and in experiment [10] was “inactive” each time. In experiment [12], the Potency result was “inactive”. Further, the result in [3] was inactive.

`CC1Sc2c(C(=O)O)c(=O)c3cc(F)c(N4CCNCC4)cc3n21` (centres undefined): the Potency result in experiment [1], in [2], in [13], in experiment [14], in [7] and in experiment [15] was “inactive” throughout. The Potency entry in [9], in [10], in [11] and in [12] was “inactive” in each case. Further, the result in [3] and in experiment [8] was inactive.

With `CNC(C)Cc1ccccc1OC` (centres undefined), the Potency result in experiment [1], in [2], in experiment [13], in experiment [14], in experiment [7] and in experiment [15] was “inactive” each time. The Potency result in [9], in [10] and in experiment [12] was “inactive” each time. The result in experiment [3] and in experiment [8] was inactive.

`CCC(Br)(CC)C(=O)NC(N)=O`: the Potency result in experiment [1], in experiment [2], in experiment [5], in experiment [14], in [7] and in experiment [15] was “inactive” throughout. The Potency entry in experiment [9], in [10] and in [11] was “inactive” in each case. Further, the compound was classed as inactive in experiment [3], in experiment [4] and in [8].

As to `CCOC(=O)CBr`, the Potency result in experiment [1], in experiment [5], in [6], in experiment [14], in experiment [7] and in experiment [15] was “inactive” each time. Further, the Potency entry in experiment [9], in experiment [10], in experiment [11] and in experiment [12] was “inactive” in each case. Further, the compound was classed as inactive in experiment [3], in [4] and in experiment [8].

Consider `CCCN(CCC)c1c([N+](=O)[O-])cc(S(C)(=O)=O)cc1[N+](=O)[O-]`, for which the Potency entry in [1], in [2], in [13], in experiment [6], in experiment [7] and in [9] was “inactive” in each case. The Potency result in experiment [10] and in [12] was “inactive” each time. The call in experiment [3] and in experiment [8] was inactive.
